# Experimental data from PubChem BioAssay AID1159580 (chemical genetic matrix, 2015).
# Out of some 5,500 compounds screened, about 2,000 (36%) were called active. Not shown: some 18% with an inconclusive outcome. Some of the results follow. Values without a mark were called inactive. No stated cut-off is given here; in the data, active means normalized growth mostly below about 0.91 (no sharp cut-off); inconclusive means no clear call, values can overlap the other calls; inactive means mostly above about 0.92.
# Assay: chemical genetic growth profiling, strain panel (AID 1159580);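 further: tested at 20 µM; growth read once vehicle control cultures reached saturation at 30 °C; 1 = growth at the plate median or of vehicle wells; lower values mean less growth of the strain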
# Settings: growth OD
compound,measurement,setting,value
C[C@H](CCC(=O)O)[C@H]1CCC2C3C(CC[C@@]21C)[C@@]1(C)CC[C@@H](O)C[C@H]1C[C@@H]3O (stereo partly specified),normalized growth,"S. cerevisiae deletion strains, locus YKL009W, strain mrt4, hits give low values",0.807 (active)
same,normalized growth,"S. cerevisiae deletion strains, locus YKL068W, hits give low values",0.989
same,normalized growth,"S. cerevisiae deletion strains, locus YKL085W, strain MDH1 (second series), hits give low values",0.953
same,normalized growth,"S. cerevisiae deletion strains, locus YKL085W, strain MDH1, hits give low values",0.953
same,normalized growth,"S. cerevisiae deletion strains, locus YKL160W, strain elf1, hits give low values",0.977
same,normalized growth,"S. cerevisiae deletion strains, locus YKL190W, strain CNB1, hits give low values",0.99
same,normalized growth,"S. cerevisiae deletion strains, locus YKR001C, strain vps1, hits give low values",0.963
same,normalized growth,"S. cerevisiae deletion strains, locus YKR026C, strain gcn3, hits give low values",0.997
same,normalized growth,"S. cerevisiae deletion strains, locus YKR091W, strain srl3, hits give low values",0.99
same,normalized growth,"S. cerevisiae deletion strains, locus YLL001W, strain dnm1, hits give low values",0.953
same,normalized growth,"S. cerevisiae deletion strains, locus YLL026W, hits give low values",0.987
same,normalized growth,"S. cerevisiae deletion strains, locus YLL041C, strain sdh2, hits give low values",1
same,normalized growth,"S. cerevisiae deletion strains, locus YLR027C, strain aat2, hits give low values",0.983
same,normalized growth,"S. cerevisiae deletion strains, locus YLR039C, strain RIC1, hits give low values",0.828
same,normalized growth,"S. cerevisiae deletion strains, locus YLR058C, strain SHM2, hits give low values",0.984
same,normalized growth,"S. cerevisiae deletion strains, locus YLR102C, strain apc9, hits give low values",0.972
same,normalized growth,"S. cerevisiae deletion strains, locus YLR113W, strain HOG1, hits give low values",0.937
same,normalized growth,"S. cerevisiae deletion strains, locus YLR221C, strain rsa3, hits give low values",1.05
same,normalized growth,"S. cerevisiae deletion strains, locus YLR258W, strain gsy2, hits give low values",1.02
same,normalized growth,"S. cerevisiae deletion strains, locus YLR262C, strain YPT6 (second series), hits give low values",0.795 (active)
same,normalized growth,"S. cerevisiae deletion strains, locus YLR262C, strain YPT6, hits give low values",0.776
same,normalized growth,"S. cerevisiae deletion strains, locus YLR268W, strain sec22, hits give low values",0.929
same,normalized growth,"S. cerevisiae deletion strains, locus YLR320W, strain mms22, hits give low values",1.03
same,normalized growth,"S. cerevisiae deletion strains, locus YLR330W, strain CHS5, hits give low values",0.996
same,normalized growth,"S. cerevisiae deletion strains, locus YLR342W, strain FKS1 (second series), hits give low values",0.965
same,normalized growth,"S. cerevisiae deletion strains, locus YLR342W, strain FKS1, hits give low values",0.946
same,normalized growth,"S. cerevisiae deletion strains, locus YLR357W, strain rsc2, hits give low values",1.06
same,normalized growth,"S. cerevisiae deletion strains, locus YLR370C, strain arc18, hits give low values",0.964
same,normalized growth,"S. cerevisiae deletion strains, locus YLR371W, strain rom2, hits give low values",0.987
same,normalized growth,"S. cerevisiae deletion strains, locus YLR384C, strain iki3, hits give low values",0.967
same,normalized growth,"S. cerevisiae deletion strains, locus YLR418C, strain cdc73, hits give low values",0.965
same,normalized growth,"S. cerevisiae deletion strains, locus YML016C, strain PPZ1, hits give low values",0.978
same,normalized growth,"S. cerevisiae deletion strains, locus YML032C, strain rad52, hits give low values",0.95
same,normalized growth,"S. cerevisiae deletion strains, locus YML120C, strain ndi1, hits give low values",0.962
same,normalized growth,"S. cerevisiae deletion strains, locus YML124C, strain tub3, hits give low values",0.986
same,normalized growth,"S. cerevisiae deletion strains, locus YMR058W, strain fet3, hits give low values",0.997
same,normalized growth,"S. cerevisiae deletion strains, locus YMR078C, strain ctf18, hits give low values",0.972
same,normalized growth,"S. cerevisiae deletion strains, locus YMR125W, strain sto1, hits give low values",1.03
same,normalized growth,"S. cerevisiae deletion strains, locus YMR129W, hits give low values",0.988
same,normalized growth,"S. cerevisiae deletion strains, locus YMR205C, strain PFK2, hits give low values",0.985
same,normalized growth,"S. cerevisiae deletion strains, locus YMR223W, strain ubp8, hits give low values",1
same,normalized growth,"S. cerevisiae deletion strains, locus YMR231W, strain pep5, hits give low values",0.959
same,normalized growth,"S. cerevisiae deletion strains, locus YMR263W, strain SAP30, hits give low values",1
same,normalized growth,"S. cerevisiae deletion strains, locus YMR307W, strain GAS1, hits give low values",0.88
same,normalized growth,"S. cerevisiae deletion strains, locus YNL067W, strain RPL9B, hits give low values",0.972
same,normalized growth,"S. cerevisiae deletion strains, locus YNL071W, strain lat1, hits give low values",1.01
same,normalized growth,"S. cerevisiae deletion strains, locus YNL128W, strain TEP1, hits give low values",0.99
same,normalized growth,"S. cerevisiae deletion strains, locus YNL153C, strain GIM3, hits give low values",1
same,normalized growth,"S. cerevisiae deletion strains, locus YNL183C, strain NPR1, hits give low values",0.921
same,normalized growth,"S. cerevisiae deletion strains, locus YNL209W, strain ssb2, hits give low values",1.01
same,normalized growth,"S. cerevisiae deletion strains, locus YNL233W, strain BNI4, hits give low values",1.02
same,normalized growth,"S. cerevisiae deletion strains, locus YNL248C, strain rpa49, hits give low values",1.02
same,normalized growth,"S. cerevisiae deletion strains, locus YNL250W, strain rad50, hits give low values",0.978
same,normalized growth,"S. cerevisiae deletion strains, locus YNL271C, strain bni1, hits give low values",0.956
same,normalized growth,"S. cerevisiae deletion strains, locus YNL298W, strain CLA4, hits give low values",0.937
same,normalized growth,"S. cerevisiae deletion strains, locus YNL307C, strain MCK1, hits give low values",0.979
same,normalized growth,"S. cerevisiae deletion strains, locus YNL322C, strain KRE1 (second series), hits give low values",0.981
same,normalized growth,"S. cerevisiae deletion strains, locus YNL322C, strain KRE1, hits give low values",0.993
same,normalized growth,"S. cerevisiae deletion strains, locus YNR049C, strain mso1, hits give low values",0.993
same,normalized growth,"S. cerevisiae deletion strains, locus YNR052C, strain pop2, hits give low values",0.971
same,normalized growth,"S. cerevisiae deletion strains, locus YOL006C, strain TOP1, hits give low values",0.931
same,normalized growth,"S. cerevisiae deletion strains, locus YOL012C, strain htz1",0.86
same,normalized growth,"S. cerevisiae deletion strains, locus YOL147C, strain pex11, hits give low values",0.983
same,normalized growth,"S. cerevisiae deletion strains, locus YOR001W, strain rrp6, hits give low values",0.947
same,normalized growth,"S. cerevisiae deletion strains, locus YOR061W, strain CKA2, hits give low values",0.977
same,normalized growth,"S. cerevisiae deletion strains, locus YOR069W, strain VPS5, hits give low values",0.989
same,normalized growth,"S. cerevisiae deletion strains, locus YOR070C, strain gyp1, hits give low values",1
same,normalized growth,"S. cerevisiae deletion strains, locus YOR080W, strain dia2, hits give low values",0.972
same,normalized growth,"S. cerevisiae deletion strains, locus YOR083W, strain WHI5, hits give low values",0.969
same,normalized growth,"S. cerevisiae deletion strains, locus YOR106W, strain vam3, hits give low values",0.951
same,normalized growth,"S. cerevisiae deletion strains, locus YOR136W, strain idh2, hits give low values",1
same,normalized growth,"S. cerevisiae deletion strains, locus YOR144C, strain elg1, hits give low values",0.984
same,normalized growth,"S. cerevisiae deletion strains, locus YOR184W, strain ser1, hits give low values",0.921
same,normalized growth,"S. cerevisiae deletion strains, locus YOR231W, strain MKK1, hits give low values",0.952
same,normalized growth,"S. cerevisiae deletion strains, locus YOR265W, strain rbl2, hits give low values",0.99
same,normalized growth,"S. cerevisiae deletion strains, locus YOR270C, strain vph1, hits give low values",0.945
same,normalized growth,"S. cerevisiae deletion strains, locus YOR290C, strain snf2, hits give low values",1.03
same,normalized growth,"S. cerevisiae deletion strains, locus YOR316C, strain cot1, hits give low values",0.982
same,normalized growth,"S. cerevisiae deletion strains, locus YPL051W, strain arl3, hits give low values",1
same,normalized growth,"S. cerevisiae deletion strains, locus YPL055C, strain LGE1, hits give low values",1.01
same,normalized growth,"S. cerevisiae deletion strains, locus YPL078C, strain atp4, hits give low values",0.931
same,normalized growth,"S. cerevisiae deletion strains, locus YPL106C, strain sse1, hits give low values",0.993
same,normalized growth,"S. cerevisiae deletion strains, locus YPL240C, strain hsp82, hits give low values",1.01
same,normalized growth,"S. cerevisiae deletion strains, locus YPL241C, strain CIN2, hits give low values",0.993
same,normalized growth,"S. cerevisiae deletion strains, locus YPL256C, strain CLN2, hits give low values",0.936
same,normalized growth,"S. cerevisiae deletion strains, locus YPR119W, strain clb2, hits give low values",0.977
same,normalized growth,"S. cerevisiae deletion strains, locus YPR141C, strain kar3, hits give low values",0.97
same,normalized growth,"S. cerevisiae deletion strains, locus YPR163C, strain tif3, hits give low values",0.981
same,normalized growth,"S. cerevisiae deletion strains, locus YPR167C, strain met16, hits give low values",0.987
same,normalized growth,"S. cerevisiae deletion strains, strain wtn01, hits give low values",0.971
same,normalized growth,"S. cerevisiae strains, strain wild type, hits give low values",0.994
